# Where “and” joins values, the source holds several entries; their conditions need not be identical. Identical values can stand only once. About 83,000 compounds went through this panel and 20% of them were active in at least one assay; those are over-represented in the sample as a whole.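 Each cell line was grown in a 96-well plate and treated with one concentration of compound for 48 hours. Values below 10 were considered active.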 A number with no mark means an inactive call. Calls of active or inactive are those of the source.
# Tested on: HL-60(TB) leukemia
# Test: NCI-60 one-dose screen, 48 h (100 = growth as untreated, 0 = no growth, -100 = all killed)
# Settings: 10 µM unless noted
row,SMILES,growth
1,O=c1c2sc3ncccc3c2nnn1-c1ccccc1,106%
2,c1ccc2c(c1)CCN(NCCN1CCCC1)C2,96.9%
3,BrC/C=C/C[P+](c1ccccc1)(c1ccccc1)c1ccccc1,9.15% (active)
4,OCCCC1CCN(C(Cc2ccccc2)c2ccccc2)CC1 (stereo not given),95.8%
5,CCN1c2ccccc2C(Cl)(c2ccc(N(C)C)cc2)c2ccccc21,14%
6,O=C(NCc1ccccc1)Nc1ccccc1CNc1nc(Nc2ccc(OCCN3CCCC3)cc2)ncc1Cl,62.4%
7,Cc1cc2c(C(C)C)c(O)c(O)c(C=NCCCCCCC(=O)O)c2c(O)c1-c1c(C)cc2c(C(C)C)c(O)c(O)c(C=NCCCCCCC(=O)O)c2c1O,28.9%
8,C#CC(=O)Nc1cccc2c1cc(C)n2-c1nc2c(c(NCc3ccccc3)n1)CCCC2,-40.1% (active)
9,S=C1CCSC(=S)N1CCCN1C(=S)CCSC1=S,36.5%
10,CSc1ccc(C(=O)C[n+]2cccc(C)c2)cc1,102%
11,C/C(=N\NC(=O)c1ccccc1O)c1cccc(/C(C)=N/NC(=O)c2ccccc2O)n1,6.42% (active)
12,Cn1ccc(Cc2cnc(N)s2)n1,94.2%
13,C=CC[N+]1(CC)CCN=C1CCCCCCCCCCCCCCCCC (stereo not given),-59.5% (active)
14,COc1cc(NCCCCCN)c2ncccc2c1,83.2%
15,CC(C)N(CCOc1cccc(-c2nc3sccn3c2-c2ccnc(S(C)(=O)=O)n2)c1)C(C)C,80.8%
16,COc1ccccc1/C=N\N=C(N/N=C/c1ccccc1OC)N/N=C/c1ccccc1OC,31.3% and 41.7%
17,Cc1cc(N2CCCCC2)nc(N(CCCNc2ccnc3cc(Cl)ccc23)Cc2ccco2)n1,-43.6% (active)
18,CC(C)N1CCN(Cc2ccc3c(NNC(=O)c4ccccc4)nc4cc(F)ccc4n23)CC1,8.42% (active)
19,O=C(c1ccccc1)C1CCC1,88.2%
20,CCOC(=O)CSc1nnc(-c2cc3c([nH]c4ccccc43)c(-c3cccc(O)c3)n2)n1-c1ccc(C)cc1,45.3%

row,SMILES,growth
1,COc1ccc2nc(NC(=O)CSc3nnc4n3S(=O)(=O)c3ccccc3N4C)sc2c1,53.8%
2,COc1ccc2sc3cccc(NCCN(C)C)c3c(=O)c2c1,-49.5% (active)
3,OCCOc1c(Cl)cc(Cl)cc1Cl,118%
4,N/C(=N\c1nc2ccccc2s1)NC(=O)Nc1ccccc1Cl,-27.3% (active)
5,COC1=C(OC)C(=O)C(CCCCCCCCCC[P+](c2ccccc2)(c2ccccc2)c2ccccc2)=C(C)C1=O,-55.9% (active)
6,C=C(C)[C@@H]1CC[C@]2(C(=O)N[C@H](CO)Cc3ccccc3)CC[C@]3(C)[C@H](CC[C@@H]4[C@@]5(C)CCCNC(C)(C)[C@@H]5CC[C@]43C)[C@@H]12,-73.3% (active)
7,Cc1[nH]nc2c(=S)[nH]c(=O)[nH]c12,89.2%
8,N#Cc1ccc(NC(=O)Nc2cccc(C#N)c2)cc1,68.6%
9,C[C@H]1[C@H](C)CC[C@]2(CO)CC[C@]3(C)C(=CC[C@@H]4[C@@]5(C)CCCNC(C)(C)[C@@H]5CC[C@]43C)[C@H]12,-55% (active)
10,CCOC(=O)C(C)(CSSCC(C)(NC(=O)c1ccc2ccccc2c1)C(=O)OCC)NC(=O)c1ccc2ccccc2c1 (stereo not given),98.8%
11,CCNC(=O)c1ccc2c(c1)nc(-c1ccc(Cl)cc1)n2-c1cc(C(C)(C)C)[nH]n1,4.73% (active)
12,C#Cc1ccccc1NC(=O)c1sc2nc3c(cc2c1N)CCCCCC3,92.7%
13,COc1ccc(/C=C/C(=O)/C=C(/C=C/c2ccc(OC)c(OC)c2)OB(F)F)cc1OC,19.7%
14,COc1cc(/C=C\c2cc(/C=C\c3ccc(O)c(OC)c3)n(C(=O)CNc3ccccc3OC)n2)ccc1O,25.5%
15,COc1ccc(/C=N/C2=C(C#N)C(c3ccccc3[N+](=O)[O-])c3ccc4ccccc4c3O2)cc1 (stereo not given),100%
16,O=C1NC(=O)C2(CCCC2C(=O)O)N1 (stereo not given),97.1%
17,COc1ccc(C2CC(c3cccc(OC)c3)=NN2C(=O)c2cc(OC)c(OC)c(OC)c2)cc1 (stereo not given),-44.1% (active)
18,Cc1ccc2nc3ccccc3c(NCc3ccccc3)c2c1,40.6%
19,COC(=O)c1cc(C(=O)OC)cc([N+](=O)[O-])c1,85.8%
20,O=C(Nc1cccc(Cl)c1)c1cc(Cl)ccc1O,-32.4% (active)

# From PubChem BioAssay (NCI)
